This is part of a sample that, as a whole, favours compounds with a hit. Of some 83,000 tested, about 20% had one in any assay.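 Single-concentration screen, 48 h exposure, 96-well plates. Endpoint: percent growth. Below 10 = active.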 Unmarked numbers belong to inactive results. The source made the active and inactive calls.

Holding throughout (assay): NCI-60 one-dose screen, 48 h (100 = growth as untreated, 0 = no growth, -100 = all killed)
In assay [1] the test system is HOP-92 NSCLC. To be noted: 10 µM unless noted.
For assay [2], the system named is COLO 205 colon. To be noted: 10 µM.
For assay [3], the system named is MALME-3M melanoma. To be noted: 10 µM unless noted.
Assay [4] has as its system RXF 393 renal. To be noted: 10 µM unless noted.
In assay [5] the test system is M14 melanoma. To be noted: 10 µM unless noted.
In assay [6] the test system is U251 CNS. Particulars: 10 µM unless noted.
In assay [7] the test system is LOX IMVI melanoma. Particulars: 10 µM unless noted.
Assay [8] has as its system TK-10 renal. Particulars: 10 µM unless noted.
Assay [9] deals with MOLT-4 leukemia. To be noted: 10 µM.
The subject of assay [10] is SR leukemia. To be noted: 10 µM.
Assay [11] concerns RPMI-8226 leukemia. To be noted: 10 µM unless noted.
Assay [12] deals with SK-OV-3 ovarian. Particulars: 10 µM unless noted.
The test system of assay [13] is BT-549 breast. To be noted: 10 µM.
In assay [14] the test system is SW-620 colon. To be noted: 10 µM unless noted.
Assay [15] concerns EKVX NSCLC. Particulars: 10 µM unless noted.
The subject of assay [16] is CAKI-1 renal. To be noted: 10 µM unless noted.
Assay [17] deals with CCRF-CEM leukemia. Particulars: 10 µM unless noted.
In assay [18] the test system is HCT-116 colon. To be noted: 10 µM unless noted.
Assay [19] relates to NCI-H522 lung. To be noted: 10 µM unless noted.

As for `CN(C)P1(N(C)C)=NP(N(C)C)(N(C)C)=NP(N(C)C)(N(C)C)=N1`, the growth in assay [1] is 76%; in assay [2], 113%; in [3] it was 106%; in assay [4] it was 109%; in assay [5], 101%; in assay [6], 97.9%. In addition, the growth in assay [7] is 92.7%; in assay [8], 95.3%; in assay [9], 102%; in assay [10], 92.6%; in [11] it was 98.1%; in assay [12] it was 106%. Besides, the growth in assay [13] is 105%; in [14], 103%.
With `C/C(=C\c1cc(C(F)(F)F)n(-c2ccc(N)cc2)n1)[C@@H]1C[C@@H]2O[C@]2(C)CCC[C@H](C)[C@H](O)[C@@H](C)C(=O)C(C)(C)[C@@H](O)CC(=O)O1`, the growth in assay [1] was 37.9%; in assay [2], -45% (active); in [3] it was 58.1%; in assay [4], -8.53% (active); in [5] it was -14.3% (active); in [6], 3.19% (active). The growth in assay [7] was 4.2% (active); in assay [15], 31.8%; in assay [16] it was 25.3%; in assay [17] it was 12.8%; in [9], 4.35% (active); in [10], -16.4% (active). Moreover, the growth in assay [11] was 3.83% (active); in assay [12], 2.26% (active); in [13], -2.85% (active); in assay [14] it was 26.5%; in assay [18], 5.82% (active).
Regarding `CCOC(=O)/C=C(\C)Nc1ccc(N/C(C)=C/C(=O)OCC)c2c1Oc1ccccc1O2`, the growth in [1] is 79%; in assay [2], 121%; in [3] it was 107%; in assay [4], 0.357% (active); in assay [5], 107%; in assay [6], 99.2%. The growth in assay [15] was 89%; in assay [8], 124%; in assay [16], 95.5%; in [17], 43.2%; in [9], 75.5%; in assay [10], 78.3%. In addition, the growth in assay [11] is 83.2%; in assay [12], 107%; in [13], 102%; in assay [14] it was 99.4%; in assay [18] it was 105%.
`COC(=O)C[Se]C(=O)c1ccccc1OC(C)=O`: the growth in [1] was 93.3%; in assay [2] it was 46.7%; in assay [3], 69.9%; in assay [4], 78.9%; in assay [5], 49.3%; in [6], 66.3%. The growth in [7] was 59.6%; in [15] it was 31.4%; in assay [8] it was 93.1%; in [16], 87.8%; in assay [17], 76.6%; in [9], 86%. The growth in assay [10] was 20.7%; in assay [11] it was 96%; in assay [12] it was 221%; in [13], 71.9%; in [14], 97.8%; in assay [18], 10.9%.
As for `Oc1ccc(O)c2c1C1(Cl)C(Cl)=C(Cl)C2(Cl)C1(Cl)Cl`, the growth is 12% in assay [1]; 72% in assay [2]; 20% in [3]; 29.8% in assay [4]; 32.6% in [5]; 43.1% in assay [7]. In addition, the growth in [15] is 34.3%; in assay [8], 75.4%; in assay [16] it was 34.6%; in assay [17] it was 56.9%; in [10], 34.9%; in assay [11], 64%. The growth was 66.9% in [12], 29.2% in [13], 56.9% in assay [14] and 28.4% in assay [18].
For the compound `CCOCC1(CCc2ccccc2)C(=O)NC(=S)NC1=O`, the growth in assay [1] was 101%; in [2] it was 109%; in assay [3], 138%; in assay [4], 117%; in [5], 105%; in assay [6], 101%. Also, the growth in assay [7] is 94.9%; in assay [15], 116%; in assay [8], 115%; in assay [17] it was 100%; in assay [9], 91.8%; in [10] it was 92.7%. In addition, the growth in assay [11] was 104%; in assay [12], 112%; in assay [13] it was 105%; in [14] it was 109%; in assay [18], 101%.
As for `O=C1NC2(CCNCC2)Nc2ccccc21`, the growth in assay [1] is 107%; in assay [19], 97.5%; in [3] it was 117%; in [4], 111%; in [6], 91.2%; in assay [7], 102%. In addition, the growth in assay [15] is 109%; in [8] it was 98.3%; in [17] it was 94.9%; in assay [9] it was 84.7%; in assay [10], 86.9%; in assay [12], 103%. Moreover, the growth was 108% in assay [13], 102% in [14] and 100% in assay [18].
With `CCCCCCCCCCOc1ccc(C(=O)Oc2ccc(CSP3(=O)OCC4OC(n5ccc(=O)[nH]c5=O)C(F)C4OP(=O)(O)OCC4OC(n5cnc6c(N)ncnc65)C(F)C4O3)cc2)cc1` (stereo not drawn), the growth in [1] was 85.4%; in [19], 71.1%; in assay [3] it was 110%; in assay [4] it was 72.6%; in assay [5] it was 90.7%; in assay [6] it was 104%. In addition, the growth in [7] is 85.3%; in assay [15], 111%; in assay [8], 92%; in assay [17], 87.1%; in assay [10] it was 25.4%; in assay [11], 82.6%. For the same compound, the growth is 97.8% in assay [12], 87.7% in assay [13], 115% in assay [14] and 79.9% in assay [18].
Consider `O=c1[nH]c2cc(Cl)ccc2n1C1CCN(CCCC(c2ccc(F)cc2)c2ccc(F)cc2)CC1`, for which the growth in assay [1] was -37.7% (active); in assay [19] it was -56.4% (active); in assay [3] it was -1.17% (active); in assay [4], 30.5%; in assay [5], -52.2% (active); in assay [6] it was 29.4%. The growth is -91.9% (active) in [7]; 61.5% in assay [15]; 13.1% in assay [8]; 30% in [16]; -39.3% (active) in [17]; -28.3% (active) in [9]. Besides, the growth in assay [10] is 16.2%; in assay [11], -52.8% (active); in assay [12], 78.1%; in assay [13] it was 78.4%; in assay [14], -80.7% (active); in assay [18], 3.23% (active).

For the origin of these results see PubChem BioAssay (NCI).
